Assay [1] in a line: NCI Yeast Anticancer Drug Screen. Data for the rad50 strain (AID 155).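 Further: 0% = growth of vehicle-only cultures of the same strain.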 Particulars: S. cerevisiae rad50 strain growth inhibition; at 50.0 µM; stronger effect = higher value. The gist of the method: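 Growth of the mutant yeast was measured after compound exposure and referenced to vehicle-treated cultures.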
A short description of assay [2]: NCI Yeast Anticancer Drug Screen. Data for the mec2-1 strain (AID 157). Particulars: S. cerevisiae mec2-1 strain, at 50.0 µM, stronger effect = higher value. The method in brief:
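Each compound was tested on mec2-1 yeast, a strain altered in DNA damage repair or cell cycle control. Growth inhibition is reported relative to vehicle.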

The nature of assay [3]: NCI Yeast Anticancer Drug Screen. Data for the sgs1 mgt1 strain (AID 161).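 Further: 0% = growth of cultures given vehicle only.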 Conditions: S. cerevisiae sgs1 mgt1 strain, at 50.0 µM, stronger effect = higher value. The gist of the method: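 Inhibition of yeast growth, normalised to vehicle-treated controls, is reported for a strain bearing genetic alterations in DNA damage repair.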
Assay [4] can be described thus: NCI Yeast Anticancer Drug Screen. Data for the cln2 rad14 strain (AID 165).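 Further: 0% = growth equal to vehicle treated cultures.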 Particulars: S. cerevisiae cln2 rad14 strain, at 50.0 µM, stronger effect = higher value. The method in brief: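 Test compounds were added to cln2 rad14 yeast cultures; inhibition of growth was then determined by comparison with vehicle treatment.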
The nature of assay [5]: NCI Yeast Anticancer Drug Screen. Data for the bub3 strain (AID 167). Conditions: S. cerevisiae bub3 mutant strain, at 50.0 µM, stronger effect = higher value. The gist of the method: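 Whole-cell yeast assay. The mutant strain was incubated with compounds, and growth inhibition was determined by comparison with vehicle-treated cells.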
Assay [6] in a line: NCI Yeast Anticancer Drug Screen. Data for the mlh1 rad18 strain (AID 175). Conditions: S. cerevisiae mlh1 rad18 strain growth inhibition; at 50.0 µM; stronger effect = higher value. The method in brief: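 Inhibition values reflect reduced growth of mutant yeast versus vehicle-treated controls following compound exposure; the mutations affect DNA damage repair.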

Molecules are shown by their SMILES. The panel holds about 79,000 compounds, 15% with a hit somewhere; the sample as a whole holds those more often. A number with no mark means an inactive call. The source made the active and inactive calls. No stated cut-off is given here; in the data, active means growth inhibition above about 70%; inactive means the rest.

Consider `CCC(C)C1CCCCC1OC(=O)CCl` (stereo not given), for which the growth inhibition in assay [1] was -5.45%; in assay [2], -14.8%; in assay [3] it was -16.3%; in assay [4] it was 0.05%; in assay [5], -9.55%; in assay [6], -18.6%.
Consider `CCOC(=O)C(c1ccc(C)cc1)C(Cl)(Cl)Cl` (stereo not given), for which the growth inhibition in assay [1] was 2.45%; in assay [2], -9.55%; in assay [3], 3.85%; in assay [4] it was -1.05%; in assay [5] it was -11.5%; in assay [6], 26.4%.
Consider `CC(C)C1N=C(N)N=C(N)N1c1ccc(Cl)c(Cl)c1` (stereo not given), for which the growth inhibition was 17.4% in assay [1]; 10.1% in assay [2]; 8% in assay [3]; -16.9% in assay [4]; 5.25% in assay [5]; 6.6% in assay [6].
`Cc1ccc(C2(c3ccc(Cl)cc3)c3ccccc3C3=NCCN32)cc1` (stereo not given): the growth inhibition in assay [1] is 19.9%; in assay [2], 9.15%; in assay [3], 25.6%; in assay [4] it was 23%; in assay [5], 28.1%; in assay [6], 30.7%.
Take `O=C1OC(c2ccc(Cl)cc2)=C/C1=C/c1ccccn1`: the growth inhibition is -1.4% in assay [1]; 10% in assay [2]; 5.2% in assay [3]; -34% in assay [4]; 4.55% in assay [5]; 11.3% in assay [6].
On to `COc1ccc(C2NCCCC2c2ccccc2)cc1` (stereo not given), for which the growth inhibition in assay [1] was -46.3%; in assay [2], -29.4%; in assay [3], -2.65%; in assay [4] it was 14.8%; in assay [5], -40.2%; in assay [6], -11.1%.
On to `Cc1ccc(C2(C)CC/C(=N/N=C3/CCC(C)(c4ccc(C)c(C)c4)c4cc(C)c(C)cc43)c3cc(C)c(C)cc32)cc1C` (stereo not given), for which the growth inhibition in assay [1] is -17%; in assay [2], -13.8%; in assay [3], -27.9%; in assay [4], -40.6%; in assay [5], -11.4%; in assay [6], -12.4%.
Regarding `C[N+]1(C)CCOC(O)(c2ccccc2)C1` (stereo not given), the growth inhibition in assay [1] is -29.6%; in assay [2], -34%; in assay [3] it was -27.4%; in assay [4] it was -2.85%; in assay [5], -59.1%; in assay [6], -18.6%.
`N#CCCC1(CCC#N)CCCCCCC(CCC#N)(CCC#N)C(O)C1O` (stereo not given): the growth inhibition in assay [1] was 10.8%; in assay [2], -12%; in assay [3], -6.45%; in assay [4] it was 3.15%; in assay [5], -15.2%; in assay [6], -46.2%.
`CC(=O)O[C@H]1C[C@H]2CC[C@@]1(C)C2(C)C`: the growth inhibition in assay [1] was 0.85%; in assay [2], -4.45%; in assay [3] it was -5.55%; in assay [4], -24.8%; in assay [5] it was -1.1%; in assay [6], 7.95%.
For `CC(/C=C/C(=O)c1sc(C(N)=S)nc1C)=C\c1ccccc1`, the growth inhibition in assay [1] was 4.55%; in assay [2], -13.1%; in assay [3] it was -6.8%; in assay [4], 10.8%; in assay [5], -5.8%; in assay [6], 22.2%.
Regarding `O=C(O)c1c(Cl)c(Cl)c(Cl)c(C(=O)O)c1Cl`, the growth inhibition is -2.05% in assay [1]; 2.2% in assay [2]; 7.25% in assay [3]; -36.1% in assay [4]; 5.85% in assay [5]; 19.2% in assay [6].
With `CCc1c(O)c2c(=O)n(C)c(=O)n3c4ccccc4n(c1=O)c23`, the growth inhibition is 40.4% in assay [1]; 41.4% in assay [2]; 45.7% in assay [3]; 26.8% in assay [4]; 38.9% in assay [5]; 39.8% in assay [6].
As for `CC12CCC(C/C1=N\NC(N)=O)C2(C)C` (stereo not given), the growth inhibition in assay [1] is 4.2%; in assay [2], -16.6%; in assay [3], -18.2%; in assay [4], 2.55%; in assay [5], -19.9%; in assay [6], -1.45%.
As for `CC(=O)Nc1cccc(/C=C/c2ccc([N+](=O)[O-])cc2)c1`, the growth inhibition in assay [1] is 52.8%; in assay [2], 42.6%; in assay [3] it was 53%; in assay [4], 32.5%; in assay [5] it was 46.4%; in assay [6], 89.2% (active).
For the compound `Cc1cc2c(=O)cc(-c3ccc(Cl)cc3Cl)oc2c(C(=O)O)c1C`, the growth inhibition in assay [1] is -19.6%; in assay [2] it was 10.9%; in assay [3] it was 9%; in assay [4], 23.6%; in assay [5], 11.6%; in assay [6], 29.5%.
Consider `O=C(CCC(=O)Oc1ccccc1)Oc1ccccc1`, for which the growth inhibition is -15.9% in assay [1]; -1.1% in assay [2]; -31.6% in assay [3]; 3.2% in assay [4]; 28.3% in assay [5]; 13.7% in assay [6].
With `CC(C)COP(C)(=O)C(N)(C(F)(F)F)C(F)(F)F` (stereo not given), the growth inhibition is 10.9% in assay [1]; 8% in assay [2]; 35.6% in assay [3]; 25.8% in assay [4]; 40.1% in assay [5]; -12.4% in assay [6].
`CC(=O)NC(C(=O)O)C(C)(C)S` (stereo not given): the growth inhibition in assay [1] was -1.85%; in assay [2] it was -48.9%; in assay [3], -4.7%; in assay [4] it was 26.8%; in assay [5], -33.2%; in assay [6], 8.95%.
As to `CN1/C(=C\N=O)C(C)(C)N(O)C1(C)C`, the growth inhibition in assay [1] is 16.6%; in assay [2], -13.9%; in assay [3], 2.55%; in assay [4], 17.2%; in assay [5], 5.85%; in assay [6], -85.7%.

(Values after PubChem BioAssay (NCI).)
